# Experimental data reported in PubChem BioAssay (NCATS).
# Values joined by “and” are separate entries in the source; they are usually repeats but may differ in a detail not shown here. Equal entries are not always repeated. Records with an inconclusive call do not appear. Where a call stands in place of a potency, no number is given. Some compounds were tested as several samples or in several runs, with calls that do not always agree. Active and inactive are the calls of the source. Unless noted, calls come from the whole dose curve; as a rule, active = well fitted inhibition curve with a large enough effect; inconclusive = small, poorly fitted or top-dose-only effect; inactive = no such curve, though single readings can be large or run the other way.
# Biological target: Atrial natriuretic peptide receptor 2 (Homo sapiens) (UniProt P20594)
# Test: Natriuretic polypeptide receptor (hNpr2) antagonism - Pilot subtype selectivity assay (AID 1347050; calls by dose curve)
# Conditions: NPR2-expressing cells, cGMP antagonist-mode read-out; series mostly up to 38.3 µM
# In short: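 Pilot selectivity screen against hNpr2: HEK293 cGMP-sensor cells are treated with LOPAC1280 compounds, then with hNppC peptide at 1 nM final. The cGMP-driven luminescence change over 20 min at room temperature is the read-out.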
# Sequence of Atrial natriuretic peptide receptor 2 (Homo sapiens) (P20594 whole entry, looked up): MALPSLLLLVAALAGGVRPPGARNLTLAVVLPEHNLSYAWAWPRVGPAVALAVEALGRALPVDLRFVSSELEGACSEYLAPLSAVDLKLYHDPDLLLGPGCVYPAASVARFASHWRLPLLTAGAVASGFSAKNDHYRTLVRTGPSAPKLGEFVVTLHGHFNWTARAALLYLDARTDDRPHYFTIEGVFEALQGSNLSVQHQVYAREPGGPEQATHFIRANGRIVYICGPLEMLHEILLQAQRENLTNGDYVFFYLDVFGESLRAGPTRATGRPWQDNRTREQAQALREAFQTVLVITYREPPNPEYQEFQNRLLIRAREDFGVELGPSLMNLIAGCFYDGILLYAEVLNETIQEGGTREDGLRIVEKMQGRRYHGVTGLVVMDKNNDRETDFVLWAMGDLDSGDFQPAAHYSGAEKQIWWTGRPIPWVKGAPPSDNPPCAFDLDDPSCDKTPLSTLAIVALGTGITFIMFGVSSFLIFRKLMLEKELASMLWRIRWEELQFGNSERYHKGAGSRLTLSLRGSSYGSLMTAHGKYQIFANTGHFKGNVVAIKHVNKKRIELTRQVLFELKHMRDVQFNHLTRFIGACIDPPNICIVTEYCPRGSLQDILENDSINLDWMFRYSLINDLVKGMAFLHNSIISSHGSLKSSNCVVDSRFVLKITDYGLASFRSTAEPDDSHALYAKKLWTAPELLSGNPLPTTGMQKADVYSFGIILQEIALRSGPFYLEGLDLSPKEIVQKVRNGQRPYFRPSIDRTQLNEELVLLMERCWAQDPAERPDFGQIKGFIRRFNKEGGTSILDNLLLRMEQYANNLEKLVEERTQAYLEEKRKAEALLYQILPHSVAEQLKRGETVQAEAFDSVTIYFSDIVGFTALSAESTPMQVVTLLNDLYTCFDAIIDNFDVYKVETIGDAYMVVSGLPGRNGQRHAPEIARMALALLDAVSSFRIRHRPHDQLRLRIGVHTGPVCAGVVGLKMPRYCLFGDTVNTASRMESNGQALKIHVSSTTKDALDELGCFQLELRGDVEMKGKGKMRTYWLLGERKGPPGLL
row,Structure (SMILES),Potency
1,Cc1oncc1C(=O)Nc1ccc(C(F)(F)F)cc1,inactive
2,CC(C)C[C@H](NC(=O)[C@@H](O)[C@H](N)Cc1ccccc1)C(=O)O,inactive
3,CC(C)(Sc1ccc(CCN(CCCCC2CCCCC2)C(=O)NC2CCCCC2)cc1)C(=O)O,inactive

# Tested on: not listed separately
# Test: NS1 protein of Zika virus - qHTS assay to identify small molecule inhibitors in human HEK 293 cells (AID 1347053); note: nearly all actives have a fitted effect of over 55% in size; note: potency is the fitted concentration of half-maximal effect
# Conditions: HEK293 ZIKV MR766 infection, NS1 TR-FRET, 24 h; series mostly up to 46.1 µM
# In short: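 Inhibition of NS1 expression was scored in HEK 293 cells given compound 1 h ahead of MR766 virus (MOI = 0.5). Following 24 h at 37 C, two anti-NS1 antibodies generated a TR-FRET signal, scaled between uninfected and infected controls.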
row,Structure (SMILES),Potency
1,Cc1oncc1C(=O)Nc1ccc(C(F)(F)F)cc1,inactive and 11.8 µM (active)
2,CC(C)C[C@H](NC(=O)[C@@H](O)[C@H](N)Cc1ccccc1)C(=O)O,inactive
3,COc1c(Cl)cc2c([nH]c3cnccc32)c1NC(=O)c1cccnc1C,inactive
4,Cc1c(C)c2c(c(C)c1O)CCC(C)(COc1ccc(CC3SC(=O)NC3=O)cc1)O2 (stereo not given),inactive
5,CN(C)c1ccc(Nc2nc(N)n(C(=O)c3c(F)cccc3F)n2)cc1,inactive
6,COc1ccc2c3n(c(=NC(=O)c4cccnc4)nc2c1OC)CCN3,inactive
7,CS(=O)(=O)c1cccc(CNc2nc(Nc3ccc4c(c3)CCC(=O)N4)ncc2C(F)(F)F)c1,inactive
8,Oc1cccc(-c2nc(N3CCOCC3)c3oc4ncccc4c3n2)c1,2700 nM (active)
9,CC(C)(Sc1ccc(CCN(CCCCC2CCCCC2)C(=O)NC2CCCCC2)cc1)C(=O)O,inactive
10,CCC(C)n1ncn(-c2ccc(N3CCN(c4ccc(OC[C@H]5CO[C@](Cn6cncn6)(c6ccc(Cl)cc6Cl)O5)cc4)CC3)cc2)c1=O (stereo not given in full),inactive
11,c1ccc(-c2nn3c(c2-c2ccnc4cc(OCCN5CCOCC5)ccc24)CCC3)nc1,inactive
12,Cc1cccc(-c2nn(C(=S)Nc3ccccc3)cc2-c2ccnc3ccccc23)n1,inactive
